High-throughput results as filed in PubChem BioAssay.
GLP-1R inv ag: GLP-1 receptor (human) inverse agonism. HEK293 GLP-1R CRE-luciferase, luminescence, 24 h; GLP-1R form is constitutively active. Potency, µM (series often up to 38.3 µM), for the others: at the top dose activity change, negative = inhibition, hits mostly inhibitors. actives 1.6% (n = 410,000); note: % is set by controls: 0 for no effect and ±100 for the full control effect; nearly all actives have a fitted effect of over 55% in size
Target sequence (P43220 whole entry, looked up): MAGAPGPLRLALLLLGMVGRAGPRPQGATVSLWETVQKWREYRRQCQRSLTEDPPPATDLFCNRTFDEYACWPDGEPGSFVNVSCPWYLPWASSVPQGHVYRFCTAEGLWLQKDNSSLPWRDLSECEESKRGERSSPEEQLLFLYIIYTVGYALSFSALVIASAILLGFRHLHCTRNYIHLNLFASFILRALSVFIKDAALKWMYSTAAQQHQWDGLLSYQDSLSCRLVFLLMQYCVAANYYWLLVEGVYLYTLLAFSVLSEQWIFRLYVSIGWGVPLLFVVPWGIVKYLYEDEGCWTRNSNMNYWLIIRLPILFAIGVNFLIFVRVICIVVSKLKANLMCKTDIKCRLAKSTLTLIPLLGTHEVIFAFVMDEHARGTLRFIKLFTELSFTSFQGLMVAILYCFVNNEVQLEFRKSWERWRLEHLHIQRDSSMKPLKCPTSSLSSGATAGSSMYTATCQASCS
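Luminescence readout: a drop in cAMP-driven luciferase signal flags inverse agonism at a constitutively active GLP-1R stably expressed in HEK293. Compound exposure lasted 24 hr at 37 deg C, 5% CO2.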
GLP1R ag: agonists of human GLP-1 receptor. Potency, µM (titrated, usually from 45.6 µM), inactives show at the highest dose activation, hits mostly activators. AID 624172. HEK293 GLP-1R CRE-luciferase, luminescence, 4-6 h; cells express a hypersensitive GLP-1R form. P43220. actives 0.007% (n = 380,000); note: % of control where 0% means no effect
GLP1R cytotox: cytotoxicity in counter-screen for GLP-1R inverse agonists. HEK293 cAMP-luciferase reporter cells, luminescence, 24 h. Potency, µM (highest dose often 38.3 µM), for inactives: at the highest dose activity change, negative = inhibition, most hits filed as inhibitors. actives 0.13% (n = 410,000). AID 624418;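 note: loss of luciferase light is scored as toxicity; % is set by controls: 0 for no effect and ±100 for the full control effect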
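To flag toxic compounds, the library was rerun on cells for 24 hr at 37 deg C and 5% CO2. Viability-linked luminescence was captured 12 min after adding luciferase detection reagent.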
BRCA1 expr act: increases BRCA1 expression | MCF7-BRCA1-FFLuc reporter, luminescence, 48 h; response scale: scaled: vehicle 0%, 10 µM genistein 100% | Potency, µM (series often up to 46.1 µM), for the others: at the highest dose activation, actives largely listed as activators | actives 1.1% (n = 380,000) | AID 624202; note: nearly all actives have a fitted effect of over 80% in size
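MCF7 cells carrying a BRCA1-firefly luciferase reporter (2000 cells/well, phenol-red free MEM) were attached for 2 h at 37 °C, then given compounds for 48 h. Luminescence was read 15 min after luciferase reagent; activity normalized to genistein (10 microM) and DMSO.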
* hit, by the source's call; ? = inconclusive; . = no result given. Compounds with a hit are over-represented: about 2.6% of the library has one in this group of screens. Calls come from the whole dose curve; as a rule, active = well fitted curve in the direction sought with a large enough effect; inconclusive = small, poorly fitted or top-dose-only effect, or another doubt; inactive = no such curve, though single readings can be large; an effect the other way counts as inactive or inconclusive. Potency is the fitted concentration of half-maximal effect.

SMILES | GLP-1R inv ag | GLP1R ag | GLP1R cytotox | BRCA1 expr act
Cc1ccc(C23CC4CC(CC(NC(=O)NCCN(C)C)(C4)C2)C3)cc1 | ? | -5% | ? | 0%
CC(C)(C)c1ccc(C(=O)Nc2ccc(-c3nc4ccccc4o3)c(O)c2)cc1 | 1% | . | 4% | .
CN(CCCN1CCOCC1)C(=O)c1cc(COc2ccc(F)cc2F)on1 | -19% | 2% | 3% | 0%
CC(C)C1C(=O)N(Cc2cn(Cc3ccco3)nn2)CCS(=O)(=O)N1Cc1ccc(-c2ccc(Cl)cc2)cc1 (stereo not drawn) | 4µM* | 4% | ? | -68%
COCC(=O)N(Cc1ccccc1)c1ccccn1 | 0% | -6% | -12% | 3%
Cc1ccc(OCCOC(=O)c2c(-c3ccccc3)noc2C)cc1 | ? | 16% | 5% | -28%
CCCCCN=C(C)c1c(O)c2ccccc2oc1=O | 34% | 18% | -2% | 11µM*
COc1ccc(CN(CCC#N)CCC2(c3ccccc3)CC(C)N(C)CC2C)cc1OC (stereo not drawn) | 10µM* | 3% | ? | 14%
Cc1cc(C)c(NC(=O)CNC(=O)CN(C)Cc2ccc(Br)s2)c(C)c1 | 6.3µM* | -7% | -5% | -32%
CCOC(=O)c1noc2ncn(CC(=O)Nc3cccc(C(F)(F)F)c3)c(=O)c12 | 0% | 4% | -2% | -8%
O=Cc1ccc(/C=C2/C=Cc3ccccc32)cc1 | . | . | . | 7%
Cc1ccc(N/N=C(\C#N)C(N)=S)cc1C | 0.28µM* | 7% | ? | -23%
Cc1ccccc1NS(=O)(=O)c1ccc2[nH]c3c(c2c1)CCCCC3 | 10µM* | 0% | -12% | -29%
COc1c(C)cccc1C(=O)Nc1ccc(N2CCN(S(C)(=O)=O)CC2)cc1 | 1% | -5% | 2% | 3.5µM*
Cc1csc(SCc2nnc(-c3ccc(Cl)cc3)o2)n1 | 1% | 0% | -7% | 7.1µM*
O=C(CSc1ncccc1C(=O)O)c1cccc(C(F)(F)F)c1 | 27% | 1% | -6% | 16µM*
Cc1nc(N)sc1C(=O)Nc1ccccc1 | 62% | 9% | 9% | 34%
Cc1cc2nc(-c3cccc(Br)c3)c(CC3CCCCC3)n2c(C)c1Br | -16% | -4% | 5% | -40%
O=C(CN1CCCCCCC1)NC(=O)NC1CCCCC1 | 4µM* | 5% | 1% | 73%
CC(C)(C)c1ccc(S(=O)(=O)N2CCC(Oc3ccc(-n4cnnn4)cc3)CC2)cc1 | 9% | . | 1% | .
Cc1nn(-c2ccccc2)c2c1cc1c(=O)n(C)c(=O)nc-1n2-c1cccc(Cl)c1 | 3% | -1% | 3% | -12%
Cc1ccc(C2CN(c3ccccc3)CC2C(=O)c2ccc(F)cc2)cc1 (stereo not drawn) | 10µM* | -16% | 41% | -16%
COc1ccccc1CNC(=O)c1ccc2c(c1)nc(C)n2-c1ccccc1OC | 8% | . | -11% | .
Cc1ccc(NC(=O)CCc2ccccc2)cc1C | ? | 20% | 1% | 13µM*
CC(C)(C)CC(=O)Nc1ccc(Nc2ccccc2)cc1 | ? | 3% | -24% | 6.3µM*
SMILES | GLP-1R inv ag | GLP1R ag | GLP1R cytotox | BRCA1 expr act
CCOc1ccc(C2c3c(-c4ccc(C)cc4)n[nH]c3C(=O)N2c2ccc(Cl)cc2)cc1 (stereo not drawn) | 10µM* | -9% | ? | -75%
O=C(CSc1nc(=O)n(CCCN2CCOCC2)c2c1CCCC2)Nc1cccc(Cl)c1 | -28% | 24% | 7% | -1%
Cc1ccc(/C=N/NC(=O)CSc2nc3ccccc3n2Cc2ccc(Cl)cc2)o1 | 10µM* | -9% | -23% | -36%
O=C(CBr)c1ccc(Oc2ccc(C(=O)C[n+]3cccc(Br)c3)cc2)cc1 | . | . | . | -14%
N#CCc1ccc(NC(=O)CSc2nnc(C3CC3)n2C2CC2)cc1 | 8% | 1% | -14% | -20%
CCc1ccc(NC(=O)CCc2ccc(CC)o2)cc1 | 10µM* | -2% | -21% | 29%
COc1ccc(-c2csc(NCCc3nc4cc(Cl)c(N5CCCCC5)cc4n3CCOCCO)n2)cc1 | ? | 3% | 2% | -36%
Cc1ccc(/C=N/N(C)S(=O)(=O)c2ccc(C)cc2)cc1 | 10µM* | 7% | 7% | -25%
CC(C)CN(CC(C)C)c1nn[nH]n1 | 19% | -1% | 1% | -3%
COc1ccc(OCc2cc(C(=O)N(C)Cc3nnc(C)o3)no2)c(Cl)c1 | -12% | -5% | 3% | 7.1µM*
O=C(COc1ccc(-c2nnc(N3CCCCC3)c3ccccc23)cc1)N1CCCCC1 | 10µM* | 2% | 0% | -59%
